# Screening data from PubChem BioAssay.
# A selection: hits, their analogues and other compounds. The true share with any hit is near 2.8%.
# ATXN2 expr inh – ATXN2 expression inhibition | Potency, µM (series often up to 57 µM), inactives show top-dose activity change, negative = inhibition, hits mostly inhibitors | AID 1745845 | HEK-293 ATXN2-luciferase reporter, luminescence, 24 h | 360,000 tested, 0.72% active; note: potency is the fitted concentration of half-maximal effect; % is set by controls: 0 for no effect and ±100 for the full control effect; nearly all actives have a fitted effect of over 55% in size
#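 ATXN2-luciferase reporter cells (luciferase flanked by upstream and downstream ATXN2 gene portions) were treated 24 h at 37 °C with compounds at up to 57 uM. SteadyGlo luminescence gave expression; GF-AFC fluorescence gave viability.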
# TGFb SMAD3 inh – TGF-b pathway inhibition | HepG2 CAGA-GFP TGF-b/SMAD3 reporter, GFP fluorescence, 18 h; TGF-beta stimulated, 500 pg/mL final | Potency, µM (series often up to 46.1 µM), for inactives: top-dose activity, negative = inhibition, usual class: inhibitors | 410,000 tested, 1.2% active; note: potency is the fitted concentration of half-maximal effect; % is set by controls: 0 for no effect and ±100 for the full control effect; nearly all actives have a fitted effect of over 65% in size
#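 Read-out: total well GFP (ex488/em500-530) summed from mean per-cell fluorescence. Cells: HEPG2 CAGA-GFP, 1% FBS DMEM, 18 h at 37 degrees C with 500 pg/mL final TGF-beta. Unstimulated wells served as the full-inhibition control; stimulated DMSO wells = 0%.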
# Six1-Eya2 blk – Six1/Eya2 interaction inhibition. activity change, % (no concentration beside the values). 360,000 tested, 0.56% active. Q15475+O00167. AID 651725. AlphaScreen GST-Six1/His-Eya2 binding, biochemical; hits give low values; in the data active = activity change below about -65%; inconclusive = mostly about -30% to -63%; note: % is set by controls: 0 for no effect and ±100 for the full control effect
# Target sequence (O00167 whole entry, looked up): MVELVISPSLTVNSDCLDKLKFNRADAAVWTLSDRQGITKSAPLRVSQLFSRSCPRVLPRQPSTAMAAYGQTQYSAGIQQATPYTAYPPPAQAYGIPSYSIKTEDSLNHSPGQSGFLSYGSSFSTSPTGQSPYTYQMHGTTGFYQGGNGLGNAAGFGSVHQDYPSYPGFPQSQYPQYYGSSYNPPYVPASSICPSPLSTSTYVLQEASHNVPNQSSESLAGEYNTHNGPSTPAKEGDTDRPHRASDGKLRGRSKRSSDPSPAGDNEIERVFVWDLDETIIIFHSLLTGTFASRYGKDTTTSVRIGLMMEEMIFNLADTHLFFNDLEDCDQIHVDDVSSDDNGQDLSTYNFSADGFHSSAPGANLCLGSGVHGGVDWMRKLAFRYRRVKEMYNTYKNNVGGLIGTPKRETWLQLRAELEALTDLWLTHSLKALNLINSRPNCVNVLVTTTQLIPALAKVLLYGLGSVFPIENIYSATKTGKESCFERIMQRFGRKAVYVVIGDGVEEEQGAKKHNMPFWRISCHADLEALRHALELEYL
# Target sequence (Q15475 whole entry, looked up): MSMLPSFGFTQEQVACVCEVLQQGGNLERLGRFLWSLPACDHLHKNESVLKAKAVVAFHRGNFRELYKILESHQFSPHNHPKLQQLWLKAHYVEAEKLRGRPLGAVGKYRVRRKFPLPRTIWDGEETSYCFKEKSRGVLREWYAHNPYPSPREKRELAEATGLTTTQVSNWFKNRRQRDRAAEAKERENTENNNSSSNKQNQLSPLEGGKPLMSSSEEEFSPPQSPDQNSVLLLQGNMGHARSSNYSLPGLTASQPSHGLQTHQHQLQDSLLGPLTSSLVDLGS
#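 AlphaScreen luminescence read after one hour at 37 °C in darkness. Pin-transferred compounds met GST-Six1 and His-Eya2 protein (5X stock 250 nM/500 nM) plus glutathione donor and Ni-chelate acceptor beads (5X, 50 ug/mL).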
# CtBP-E1A blk – inhibitors of CtBP/E1A interaction; 340,000 tested, 0.49% active; activity change, % (test concentration not listed); AID 651724; AlphaScreen GST-E1A/His-CtBP binding, 1536-well; hits give low values; in the data active = activity change below about -65%; inconclusive = mostly about -30% to -63%; note: % is set by controls: 0 for no effect and ±100 for the full control effect
#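 Steps: dispense buffer (Tris pH 8.0, NaCl 300 mM, TCEP 1 mM, BSA, Tween 20); add 5X protein mix (GST-E1A, His-CtBP, 125 nM each); pin 23 nL compound; 2 h at 37 °C, dark; add 5X beads (50 ug/mL); 1 h; read.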
# HepG2 viability – kills HepG2 cells in TGF-b inhibitor counter-screen | 410,000 tested, 0.76% active | Potency, µM (titrated, usually from 46.1 µM), for the others: top-dose activity change, negative = cytotoxicity, most hits filed as cytotoxic | HepG2 CAGA-GFP viability, ATP luminescence, 18 h; note: potency is the fitted concentration of half-maximal effect
#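 HepG2 CAGA-GFP cells (1000/well, DMEM with 1% FBS) received compound, then TGF-beta at 500 pg/mL final, and were incubated 18 hours at 37 degrees C. Viability was read by CellTiter-Glo luminescence. Media-only wells were set as complete cell-killing and DMSO as no toxicity.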
# ATXN viability – reduces viability in counter-screen for ATXN expression inhibitors | S2 cells (HEK-293 line with an ATXN2-luciferase reporter) viability, CellTiter-Fluor protease fluorescence, 24 h | Potency, µM (titrated, usually from 56.7 µM), actives largely listed as cytotoxic | 400,000 tested, 0.49% active | AID 651635; note: potency is the fitted concentration of half-maximal effect; nearly all actives have a fitted effect of over 40% in size
# Starred values were filed as active, the others as inactive; i = inactive; ? = inconclusive; · = not tested or not shown; ! = not confirmed by another sample; [ ] = dose if it differs, or a comment. Unless noted, calls come from the whole dose curve; as a rule, active = well fitted curve in the direction sought with a large enough effect; inconclusive = small, poorly fitted or top-dose-only effect, or another doubt; inactive = no such curve, though single readings can be large; an effect the other way counts as inactive or inconclusive.
SMILES,ATXN2 expr inh,TGFb SMAD3 inh,Six1-Eya2 blk,CtBP-E1A blk,HepG2 viability,ATXN viability
CCOc1cc(/C=C2\SC(=S)N(NS(=O)(=O)c3ccccc3)C2=O)ccc1O,·,3.2%,-15.4,·,-23.2%,11.2µM*
O=C(O)Cn1c(=O)n(Cc2ccc(Br)cc2F)c(=O)c2ccc(Cl)cc21,2.0%,·,·,·,·,i
NCC(=O)Nc1ccc(Cl)cc1C(=O)c1ccc[nH]1,·,-0.1%,-81.3*,·,-24.3%,i
O=C(Nc1ccc(S(=O)(=O)N2CCCCC2c2cccnc2)cc1)c1ccc(Br)cc1 (configuration not stated),14.1µM*,0.0%,·,·,-31.2%,11.2µM*
COc1cc(/C=C2/SC(=S)NC2=O)ccc1OS(=O)(=O)c1ccc(C)cc1,-15.5%[11.3 µM],15.8µM*,-9.5,-19.3,-16.1%,i
COc1ccc(-c2cc(C(F)(F)F)nc(S(=O)(=O)CCCC(=O)Nc3cccc(O)c3)n2)cc1OC,-98.1%,3.55µM*,13.7,12.6,5.62µM*,·
O=c1[nH]c(N/N=C\c2ccc3c(c2)OCO3)nc2ccccc12,12.1%,0.0%,?,-68.4*,-20.7%,i
CCCN(CCC)c1ccc(/C=C/c2sc3ccccc3[n+]2CCCCI)cc1,·,6.31µM*,·,·,14.1µM*,·
Cc1ccccc1NC(=O)COC(=O)c1ccc(S(C)(=O)=O)c([N+](=O)[O-])c1,-19.1%,7.94µM*,-16.5,-27.7,10µM*!,i
COc1ccccc1C(CCNCc1ccc(N(C)C)cc1)c1ccc(OC(C)C)cc1 (configuration not stated),·,?,-84.1*,·,-113.1%,31.6µM*
Cc1cc(C)c2c(-n3cccc3)c(C(=O)NCCCN3CCCCC3)sc2n1,·,-10.4%,·,·,-22.5%,·
C[C@@H]1CCCCO[C@H](CN(C)Cc2ccc(C(F)(F)F)cc2)[C@H](C)CN([C@@H](C)CO)C(=O)c2cc(NC(=O)Cc3ccccc3)ccc2O1,0.0%,?,5.2,2.2,-46.1%,12.6µM*
Cc1ccc(C(=O)C(=O)O)cc1C,1.6%,·,·,·,·,i
COc1cccc(CNC(=O)c2ccc(-c3nc(CS(=O)c4ccccc4)c(C)o3)cc2)c1 (configuration not stated),0.0%,?,·,·,1.1%,i
CCOC(=O)C1CCN(C(=O)c2nn(-c3ccc(OC)c(Cl)c3)c(=O)c3c2c2ccccc2n3C)CC1,·,-22.3%,·,·,2.6%,·
CCCN1CCN(CCCNC(=O)c2ccc3c(c2)sc2nc(-c4ccc(OCC)cc4)cn23)CC1,·,28.2%,·,·,-27.4%,·
Cc1cc(=O)oc2cc(OCC3CC(c4ccc(Cl)cc4)=NO3)ccc12 (configuration not stated),-9.9%,-2.9%,17.6,41.6,-21.9%,i
CCc1ccc(C(c2ccccc2)c2c(C)[nH]c3ccccc23)s1 (configuration not stated),?,?,·,·,-96.0%,·
CCn1nc(C)c(C(=O)Nc2cc(Oc3cc(C)cc(C)c3)cc([N+](=O)[O-])c2)c1C,-24.8%,14.1µM*,-14.2,-10.8,-46.1%,i
O=[N+]([O-])c1ccccc1S(=O)(=O)N1CCSCC1,-0.7%,-2.4%,4.5,-3.1,2.7%,i
Cc1ccc2nc(/C(C#N)=C\c3ccc(N4CCOCC4)o3)[nH]c2c1,60.1%,107.8%,?,2.3,-18.7%,i
COc1cc(C)c(S(=O)(=O)NC2CC(C)(C)NC(C)(C)C2)cc1C,-9.2%,-0.1%,2.8,2.7,-9.0%,i
COc1cc2nc(=S)n(CCCN3CCOCC3)c(N)c2cc1OC,-11.6%,-23.7%,-85.2*,-87.6*,0.3%,i
COc1ccc(-c2cccc(NS(=O)(=O)c3cc(C)c(Cl)cc3C)c2)nn1,-22.0%,?,·,·,11.2µM*,i
Cc1cc(Cl)cc(Cl)c1OCCOc1cccc2cccnc12,-7.0%,11.2µM*,9.8,11.3,-48.8%,i
SMILES,ATXN2 expr inh,TGFb SMAD3 inh,Six1-Eya2 blk,CtBP-E1A blk,HepG2 viability,ATXN viability
COc1ccc(-c2cccc(NS(=O)(=O)c3cc(C(F)(F)F)ccc3Cl)c2)nn1,-6.2%,?,·,·,-7.7%,i
Cc1ccc2ccc3c(c2n1)NS(=O)(=O)c1ccc(C(F)(F)F)cc1-3,·,7.08µM*,·,·,4.5%,·
CCCCCCn1c(=O)c(Cc2ccccc2)c(O)c2ccccc21,5.9%,-11.0%,5.0,-2.1,-2.4%,i
COc1ccccc1N1CCN(CCCNC(=O)c2cnn(-c3ccccc3)c2C2CCN(C(=O)OC(C)(C)C)CC2)CC1,·,?,·,·,-57.4%,·
CCc1ccccc1NC(=O)C(CC)Sc1nc2cc3c(cc2c(=O)n1Cc1ccco1)OCO3 (configuration not stated),15.8µM*,6.3%,7.2,0.4,-6.0%,17.8µM*
CN(C)/[N+]([O-])=N/Oc1ccc([N+](=O)[O-])cc1C(F)(F)F,·,-0.8%,·,·,-33.1%,·
C[n+]1cc2c3c(ccc2c2ccc4cc5c(cc4c21)OCO5)OCO3,1.58µM*,1.41µM*,·,·,-105.0%,2.82µM*
CCCCC[C@H]1CN(Cc2ccccc2)C(=O)[C@@H]1CC(=O)NCc1ccccc1,?,17.8µM*,-2.3,-1.3,14.1µM*!,?
O=C(CCc1ccccc1)Nc1cc(C(F)(F)F)ccc1Cl,3.0%,12.9%,19.2,34.7,15.8%,i
COc1ccc(CNC(=O)Nc2nc(C(N)Cc3ccc(Cl)cc3)cs2)cc1 (configuration not stated),?,?,-5.7,-6.9,-94.2%,i
O=C(CCC(=O)Nc1ccc(F)cc1)N/N=C/c1ccccc1O,5.9%[11.3 µM],-11.8%,?,?,-31.3%,i
O=C(CCN1CCCCCC1)c1ccccc1,7.2%,0.0%,-1.4,-3.5,-2.6%,i
N#CC1(c2ccc(NC(=O)c3cccnc3NCc3ccncc3)cc2)CCCC1,40.6%,·,·,·,·,·
COc1ccc(Cn2cc(C(=O)c3ccc(Cl)cc3)c(=O)c3cc4c(cc32)OCO4)cc1,?,?,·,·,-20.3%,?
COc1ccccc1OCC(=O)N/N=C/c1cccc2cccnc12,-19.8%,-17.0%,-74.4*,-86.1*,-32.2%,i
Cc1coc2c(C)c3oc(=O)c(CCC(=O)N[C@@H](C)C(=O)N[C@@H](Cc4ccccc4)C(=O)O)c(C)c3cc12,-9.0%,12.5%,-69.4*,-80.1*,-1.8%,i
O=c1c2ccccc2nc(/C=C/c2cccnc2)n1Cc1ccccc1,-27.3%,-1.7%,-71.0*,1.0,0.0%,i
C#Cc1cccc(C(=O)NCc2nc(-c3ccccc3NC(=O)C3CCCO3)oc2C)c1 (configuration not stated),·,·,·,·,·,i
COc1ccc(/C=C2\SC(=S)NC2=O)cc1OS(=O)(=O)c1ccc(NC(C)=O)cc1,-12.3%,-31.7%,15.5,2.4,3.6%,i
